High-throughput results deposited in PubChem by Sanford-Burnham Center for Chemical Genomics.
The list is not random: actives were taken first. Their share in the collection is about 3.1%.
KKLEB tox: cytotoxicity in KKLEB CF airway cells, primary screen, cytotoxicity control for CF NF-kB inhibitor project, cell-based, uHTS, fluorescence assay plates; AID 602141, 2011; activity change (cytotoxicity), % at 5 µM; KKLEB CF airway cells viability, ATPlite luminescence, overnight; hits give low values; cells stimulated with P. aeruginosa culture filtrate; 360,000 compounds, 0.36% hits;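 active = corrected activity change at or below -50% at 5 µM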
TRAIL sens C8: viability loss with TRAIL in NB7+C8 cells, primary screen, TRAIL sensitizer project, cell-based, ATPlite luminescence. inhibition (viability loss, TRAIL sensitization), % at 10 µM. 360,000 compounds, 1% hits;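 active = compounds causing at least 50% loss of cell viability in the single-dose screen, relative to plate controls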
HIF-2a inh: HIF-2a reporter inhibitors, primary screen, luminescence, 786-0 RCC cells. 786-0 RCC cells HIF-2a reporter, luciferase luminescence, overnight. inhibition, % at 18.8 µM. 360,000 compounds, 0.72% hits;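 active = inhibition of the luminescence signal of 40% or more relative to plate controls, in a single-dose primary screen at 18.75 µM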
Peg3 prom inh: Peg3 promoter-driven luciferase inhibitors, primary screen, cell-based, HeLa, luciferase luminescence; HeLa PEG-Prom luciferase reporter, overnight; inhibition, % at 20 µM; 360,000 compounds, 1.7% hits; AID 588405, 2011;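 active = inhibition of at least 50% at 20 µM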
CF NFkB inh: inhibitors of PAF-induced NF-kB signaling, primary screen, cell-based, GFP fluorescence, uHTS. KKLEB NF-kB-GFP reporter, GFP fluorescence overnight. inhibition, % at 5 µM. 360,000 compounds, 0.86% hits. AID 588850, 2011;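 active = at least 50% inhibition at 5 µM, scaled per plate between neutral and stimulator controls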;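 note: PAF is a Pseudomonas aeruginosa culture filtrate used as stimulus; plate controls were PAF-stimulated DMSO wells for no effect and unstimulated DMSO wells for full effect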
PPC-1+TRAIL kill: compounds killing PPC-1 cancer cells with TRAIL present, primary screen, TRAIL potentiator project, ATPLite luminescence, uHTS. PPC-1 cells + TRAIL, ATPLite viability luminescence. AID 1443, 2008. cell killing (% activity), % at 4 µM or 5 µM. 220,000 compounds, 0.41% hits;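 active = cell killing above 50% in the first pass at 4 µM, then a duplicate retest at 5 µM averaging 50% or more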;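 note: plate controls were cells with TRAIL plus DMSO for no effect and medium-only wells lacking cells for full effect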
Mdm2 MdmX conf: retested Mdm2-MdmX interaction blockers, confirmation, cell-based, luminescence, single concentration, set 2 | SaOS-2 split-luciferase Mdm2/MdmX complementation | shares compounds with HIF-2a inh | 740 compounds, 99% hits | inhibition, % at 8 µM;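 active = mean inhibition of the luminescence signal across two replicates at or above 26 percent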
Target sequence (O15151 whole entry, looked up): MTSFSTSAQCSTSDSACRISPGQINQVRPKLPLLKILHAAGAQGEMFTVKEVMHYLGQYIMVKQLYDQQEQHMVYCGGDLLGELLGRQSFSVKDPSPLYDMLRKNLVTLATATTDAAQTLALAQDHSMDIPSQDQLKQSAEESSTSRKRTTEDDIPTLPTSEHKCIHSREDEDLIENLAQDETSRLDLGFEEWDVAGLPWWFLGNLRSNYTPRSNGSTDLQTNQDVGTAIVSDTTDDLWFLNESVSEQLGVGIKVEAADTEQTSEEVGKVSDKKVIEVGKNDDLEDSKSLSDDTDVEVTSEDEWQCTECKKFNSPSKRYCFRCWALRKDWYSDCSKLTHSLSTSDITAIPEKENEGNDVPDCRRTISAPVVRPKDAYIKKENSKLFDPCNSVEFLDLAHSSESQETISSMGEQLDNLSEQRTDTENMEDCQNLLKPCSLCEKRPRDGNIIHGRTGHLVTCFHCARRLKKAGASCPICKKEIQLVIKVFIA
Target sequence (Q00987 whole entry, looked up): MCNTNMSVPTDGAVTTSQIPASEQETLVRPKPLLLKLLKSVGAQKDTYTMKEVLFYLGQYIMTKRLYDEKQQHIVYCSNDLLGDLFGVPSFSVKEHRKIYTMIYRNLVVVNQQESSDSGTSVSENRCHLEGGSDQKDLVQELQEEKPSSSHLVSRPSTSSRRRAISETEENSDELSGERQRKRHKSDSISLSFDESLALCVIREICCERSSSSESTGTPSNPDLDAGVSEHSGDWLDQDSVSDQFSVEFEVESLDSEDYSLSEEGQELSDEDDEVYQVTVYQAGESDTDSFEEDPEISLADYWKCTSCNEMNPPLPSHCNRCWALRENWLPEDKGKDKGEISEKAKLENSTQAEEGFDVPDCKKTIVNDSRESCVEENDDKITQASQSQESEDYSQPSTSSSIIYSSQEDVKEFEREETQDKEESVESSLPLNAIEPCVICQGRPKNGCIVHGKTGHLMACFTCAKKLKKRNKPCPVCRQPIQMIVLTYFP
HIF-2a conf: HIF-2a reporter inhibitor retest, confirmation, luminescence, 786-0 RCC cells; shares compounds with HIF-2a inh; AID 651580, 2012; 1,800 compounds, 56% hits; HIF-2a luciferase reporter luminescence, overnight; inhibition, % at 18.8 µM;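 active = mean inhibition across four replicates of at least 40 percent at the single tested concentration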
HIF-1a counter: HIF-1a luciferase reporter signal reduction – MiaPaCa-2 cells, single concentration, counter-screen for HIF-2a inhibitor project, confirmation. inhibition, % at 18.8 µM. 1,800 compounds, 72% hits. MiaPaCa-2 HIF-1a luciferase reporter, desferoxamine, overnight. AID 651589, 2012. shares compounds with HIF-2a inh;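 active = mean inhibition of the reporter signal across four replicates at the single tested dose of 50% or more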
* marks the source's active call; other numbers are inactive results.

What do the screens show for `O=C(COC(=O)c1ccc(Cl)c([N+](=O)[O-])c1)NC1CCCC1`?
KKLEB tox: 12; TRAIL sens C8: 1; HIF-2a inh: 2; Peg3 prom inh: 6; CF NFkB inh: 1

Results for CCCCC(CC)CNC(=O)CN1C(=O)NC2(CCc3ccccc32)C1=O (configuration not stated) ?
KKLEB tox: 1; TRAIL sens C8: -4; HIF-2a inh: 2; Peg3 prom inh: 2; CF NFkB inh: 8

How did COc1ccc(NC(=O)CSc2c3c(nc4ccccc24)CCCC3)c(OC)c1 do in these assays?
KKLEB tox: -6; TRAIL sens C8: -2; HIF-2a inh: 47*; Peg3 prom inh: 5; CF NFkB inh: 31; PPC-1+TRAIL kill: 12; HIF-2a conf: 9; HIF-1a counter: 91*

Results for CC(=O)Oc1ccc(C(=O)NC(C)CCc2ccccc2)cc1 (configuration not stated) ?
KKLEB tox: -2; TRAIL sens C8: 8; HIF-2a inh: 5; Peg3 prom inh: 11; CF NFkB inh: -1

What do the screens show for `Cc1ccc(F)c(S(=O)(=O)NC(=O)C2(C)CCN2C(=O)Cc2cccs2)c1` (configuration not stated)?
KKLEB tox: 8; TRAIL sens C8: 1; HIF-2a inh: 14; Peg3 prom inh: 2; CF NFkB inh: 7

How did FC(F)(F)c1nnc2c(Sc3ccccn3)nc3ccccc3n12 do in these assays?
KKLEB tox: -10; TRAIL sens C8: 23; HIF-2a inh: -45; Peg3 prom inh: 24; CF NFkB inh: 47; PPC-1+TRAIL kill: 10

Results for O=C(CN(Cc1ccccc1)C(=O)CCl)c1cccc(Br)c1 ?
KKLEB tox: -67*; TRAIL sens C8: 97*; HIF-2a inh: 31; Peg3 prom inh: 11; CF NFkB inh: 61*; Mdm2 MdmX conf: 103*

What do the screens show for `Cn1c(N)c(C(=O)COC(=O)COc2ccccc2Cl)c(=O)n(C)c1=O`?
KKLEB tox: 6; TRAIL sens C8: -14; HIF-2a inh: 8; Peg3 prom inh: 11; CF NFkB inh: 4

Results for CCc1nc2ccc(C(=O)NCCc3ccccn3)cn2c1N(C)CCC(C)C ?
KKLEB tox: 5; TRAIL sens C8: -2; HIF-2a inh: 14; Peg3 prom inh: 11; CF NFkB inh: 0

Results for COc1ccc(-c2cc(C(F)(F)F)nc(N3CCOCC3)n2)cc1 ?
KKLEB tox: 12; TRAIL sens C8: 11; HIF-2a inh: -4; Peg3 prom inh: 14; CF NFkB inh: -3; PPC-1+TRAIL kill: 8

How did Cc1ccc(C)c(C(=O)Cn2ncc(Cl)c(Cl)c2=O)c1 do in these assays?
KKLEB tox: -13; TRAIL sens C8: 97*; HIF-2a inh: 86*; Peg3 prom inh: 109*; CF NFkB inh: 31; PPC-1+TRAIL kill: 26; HIF-2a conf: 13; HIF-1a counter: 104*

Results for O=C1Nc2ccccc2-c2nnnn2C1N1CCCCC1 (configuration not stated) ?
TRAIL sens C8: 8; HIF-2a inh: 7

What do the screens show for `Cc1ccc2nc(N(CCCN(C)C)C(=O)c3ccc(S(=O)(=O)N4CCc5ccccc5C4)cc3)sc2c1`?
KKLEB tox: -50; TRAIL sens C8: 77*; HIF-2a inh: 88*; Peg3 prom inh: 101*; CF NFkB inh: -91; HIF-2a conf: 43*; HIF-1a counter: 99*

How did Cc1cccc(C)c1NC(=O)c1ccc2sc([C@@H]3O[C@H](CO)[C@H](O)[C@H](O)[C@H]3O)nc2c1 do in these assays?
KKLEB tox: 19; TRAIL sens C8: -9; HIF-2a inh: 14; Peg3 prom inh: 3; CF NFkB inh: -18

How did CCCC(=O)N1CCN(c2ccc(NC(=O)c3ccc([N+](=O)[O-])o3)cc2)CC1 do in these assays?
KKLEB tox: -63*; TRAIL sens C8: 24; HIF-2a inh: 94*; Peg3 prom inh: 100*; CF NFkB inh: 90*; PPC-1+TRAIL kill: 21; HIF-2a conf: 64*; HIF-1a counter: 97*

Results for Nc1c(N(C(=O)Nc2ccc(Cl)c(Cl)c2)C2CCCC2)c(=O)[nH]c(=O)n1Cc1ccccc1 ?
KKLEB tox: -27; TRAIL sens C8: 63*; HIF-2a inh: 40*; Peg3 prom inh: 48; CF NFkB inh: 19; PPC-1+TRAIL kill: 1; HIF-2a conf: 11; HIF-1a counter: 103*

Results for Cc1nn(-c2ccccc2)c(Cl)c1CN(C(=O)CCl)c1ccc(Cl)cc1 ?
KKLEB tox: -97*; TRAIL sens C8: 97*; HIF-2a inh: 96*; Peg3 prom inh: 103*; CF NFkB inh: 91*; PPC-1+TRAIL kill: -3; HIF-2a conf: 99*; HIF-1a counter: 106*

Results for Cc1cccc(CN2C(=O)[C@@H]3Cc4c([nH]c5ccccc45)C(C)(C)N3C2=O)c1 ?
KKLEB tox: -3; TRAIL sens C8: 17; HIF-2a inh: 6; Peg3 prom inh: 35; CF NFkB inh: 17

How did CCOC(=O)CNC(=O)CSc1ncnc2c1cnn2-c1ccccc1 do in these assays?
KKLEB tox: 1; TRAIL sens C8: -12; HIF-2a inh: 41*; Peg3 prom inh: 19; CF NFkB inh: 11; PPC-1+TRAIL kill: -21; HIF-2a conf: 30; HIF-1a counter: -7

What do the screens show for `CN1C=CC(=C2C(=O)c3ccccc3C2=O)C=C1`?
PPC-1+TRAIL kill: 46

How did COc1ccc(/C=C2\CN(Cc3ccccc3)C/C(=C\c3ccc(OC)c(O)c3)C2=O)cc1O do in these assays?
KKLEB tox: -69*; TRAIL sens C8: -12; HIF-2a inh: 38; Peg3 prom inh: 102*; CF NFkB inh: 100*; Mdm2 MdmX conf: 102*
